Compound activity (PubChem BioAssay)
Shown are actives, neighbours in structure and some others; about 2.4% of the full set was active somewhere.
FEN1 inh-1 = qHTS Assay for the Inhibitors of Human Flap endonuclease 1 (FEN1). P39748. Recombinant FEN1 flap cleavage, fluorescence, 15 min. Potency, µM (top dose mostly 114 µM), inactives show top-dose activity change, negative = inhibition, actives largely listed as inhibitors. hit rate 0.35% among 390,000. AID 588795, 2011; also: % is scaled to controls: 0 for no effect and ±100 for the full control effect; nearly all actives have a fitted effect of over 65% in size
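Enzyme 10 nM, 15 min RT preincubation with compound; start with substrate 50 nM final; reads at 0 and 15 min; qHTS titration, four-parameter Hill fit.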
Pol eta inh = qHTS for Inhibitors of Polymerase Eta; recombinant Pol eta, fluorescent DNA replication assay; DNA polymerase eta (Homo sapiens), Q9Y253; hit rate 1.2% among 390,000; Potency, µM (top dose mostly 114 µM), inactives show at the top dose activity change, negative = inhibition, usual class: inhibitors; AID 588591, 2011; also: % is scaled to controls: 0 for no effect and ±100 for the full control effect
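Pol eta (10 nM) was preincubated with compounds for 15 min at room temperature, after which fluorescent replication substrate (50 nM final) was added to start the reaction. Fluorescence was read kinetically at 0 and 10 min.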
POLB inh = qHTS Assay for Inhibitors of DNA Polymerase Beta. P06746. hit rate 1.3% among 340,000. Potency, µM (doses to about 114 µM), inactives show at the highest dose activity change, negative = inhibition, hits mostly inhibitors. AID 485314, 2010. Pol beta primer extension/strand displacement, fluorescence kinetic; also: % is scaled to controls: 0 for no effect and ±100 for the full control effect
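Kinetic readout of DNA synthesis with strand displacement by Pol beta. Compound and 10 nM enzyme sit 15 min at room temperature; 50 nM substrate starts the reaction, read immediately and at 10 min.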
POLK inh = qHTS for Inhibitors of Polymerase Kappa. hit rate 0.53% among 400,000. purified Pol kappa, fluorescent DNA synthesis assay, 10 min. Potency, µM (series often up to 107 µM), for the others: at the highest dose activity, negative = inhibition, most hits filed as inhibitors; also: % is scaled to controls: 0 for no effect and ±100 for the full control effect
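10 nM Pol kappa preincubated 15 min at room temperature with compounds, then reaction started with substrate at 50 nM final. Fluorescence read kinetically at 0 and 10 min; buffer-only wells served as negative control.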
Pol iota inh = qHTS for Inhibitors of Polymerase Iota. hit rate 1% among 390,000. Potency, µM (top dose mostly 115 µM), inactives show top-dose activity, negative = inhibition, most hits filed as inhibitors. Pol iota fluorescent replication assay, 10 min
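Fluorescent replication assay read twice, at 0 min and 10 min after adding 50 nM (final) substrate. Enzyme (10 nM) and compounds were first incubated 15 min at room temperature; enzyme-free buffer wells were negative controls.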
WRN helicase inh-1 = qHTS for Inhibitors of WRN Helicase; Bifunctional 3'-5' exonuclease/ATP-dependent helicase WRN (Homo sapiens), Q14191; WRN helicase unwinding, fluorescent forked duplex, kinetic; Potency, µM (highest dose often 114 µM), for inactives: at the highest dose activity change, negative = inhibition, most hits filed as inhibitors; hit rate 0.46% among 360,000; AID 651768, 2012; also: % is scaled to controls: 0 for no effect and ±100 for the full control effect; nearly all actives have a fitted effect of over 55% in size
Target sequence (Q14191 whole entry, looked up): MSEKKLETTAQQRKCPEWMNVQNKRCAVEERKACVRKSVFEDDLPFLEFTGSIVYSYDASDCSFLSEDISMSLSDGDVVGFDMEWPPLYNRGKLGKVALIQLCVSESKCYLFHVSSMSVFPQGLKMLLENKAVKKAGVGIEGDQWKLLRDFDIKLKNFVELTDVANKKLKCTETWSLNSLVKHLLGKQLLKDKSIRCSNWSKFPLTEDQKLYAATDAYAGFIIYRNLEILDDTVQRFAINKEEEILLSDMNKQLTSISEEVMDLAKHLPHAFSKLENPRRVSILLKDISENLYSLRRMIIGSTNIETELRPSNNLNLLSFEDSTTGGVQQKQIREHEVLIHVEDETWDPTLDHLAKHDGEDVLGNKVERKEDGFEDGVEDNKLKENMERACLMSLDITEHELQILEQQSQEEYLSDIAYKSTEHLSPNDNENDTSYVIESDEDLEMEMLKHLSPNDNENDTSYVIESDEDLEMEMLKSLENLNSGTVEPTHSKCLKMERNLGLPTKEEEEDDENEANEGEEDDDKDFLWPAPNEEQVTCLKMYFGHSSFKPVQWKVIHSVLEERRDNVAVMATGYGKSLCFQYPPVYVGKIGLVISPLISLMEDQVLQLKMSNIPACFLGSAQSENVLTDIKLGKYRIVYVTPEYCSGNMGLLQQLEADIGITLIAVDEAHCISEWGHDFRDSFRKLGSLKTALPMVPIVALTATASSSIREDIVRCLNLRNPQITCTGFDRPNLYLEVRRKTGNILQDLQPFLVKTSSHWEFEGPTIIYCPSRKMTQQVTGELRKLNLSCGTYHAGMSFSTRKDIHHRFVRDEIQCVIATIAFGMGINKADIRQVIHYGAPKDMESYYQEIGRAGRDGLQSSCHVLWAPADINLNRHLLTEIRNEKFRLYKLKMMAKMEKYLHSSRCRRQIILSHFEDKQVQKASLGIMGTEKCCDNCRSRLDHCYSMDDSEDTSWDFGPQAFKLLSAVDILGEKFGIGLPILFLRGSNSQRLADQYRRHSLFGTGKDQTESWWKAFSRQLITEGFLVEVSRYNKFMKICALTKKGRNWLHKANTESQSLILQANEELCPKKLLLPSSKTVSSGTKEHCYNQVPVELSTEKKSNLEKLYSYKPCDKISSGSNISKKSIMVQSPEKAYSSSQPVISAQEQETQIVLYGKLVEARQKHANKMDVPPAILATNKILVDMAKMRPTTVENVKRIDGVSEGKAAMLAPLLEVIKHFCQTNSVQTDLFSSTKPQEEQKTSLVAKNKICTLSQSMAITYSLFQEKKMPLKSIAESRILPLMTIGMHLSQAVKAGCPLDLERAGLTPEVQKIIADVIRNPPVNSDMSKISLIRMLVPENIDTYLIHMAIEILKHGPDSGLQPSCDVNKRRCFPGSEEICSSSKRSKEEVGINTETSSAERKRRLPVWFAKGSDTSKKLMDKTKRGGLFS
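Kinetic red-fluorescence monitoring (525/598 nm) tracks WRN helicase activity after 100 nM fluorophore-quencher forked duplex and 2 mM ATP are added to 20 nM enzyme pretreated 15 min at room temperature with compound.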
FEN1 inh-2 = qHTS Assay for the Inhibitors of FEN1: Confirmatory Assay for Cherry-picked Compounds | shares compounds with FEN1 inh-1 | FEN1 flap cleavage, TAMRA/BHQ2 fluorogenic DNA substrate | Potency, µM, usual class: inhibitors | hit rate 79% among 880; also: nearly all actives have a fitted effect of over 60% in size
WRN helicase inh-2 = qHTS for Inhibitors of WRN Helicase: Confirmatory Assay for Cherry-picked Compounds. AID 720497, 2013. hit rate 63% among 610. shares compounds with WRN helicase inh-1. WRN helicase DNA unwinding, fluorescence kinetic. Potency, µM (top dose mostly 57.1 µM), for the others: at the highest dose activity, negative = inhibition, hits mostly inhibitors; also: nearly all actives have a fitted effect of over 65% in size
TO DNA binding = qHTS for Inhibitors of WRN Helicase: Thiazole Orange DNA Binding Counterscreen; shares compounds with WRN helicase inh-1; thiazole orange DNA binding displacement, fluorescence; Potency, µM (doses to about 57.1 µM), for the others: at the highest dose activity change, negative = inhibition, usual class: inhibitors; hit rate 10% among 610;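 also: drop in dye fluorescence marks compound binding to DNA; % is scaled to controls: 0 for no effect and ±100 for the full control effect; nearly all actives have a fitted effect of over 60% in size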
BLM counter = qHTS for Inhibitors of WRN Helicase: BLM Helicase Counterscreen for WRN Inhibitors. shares compounds with WRN helicase inh-1. Recombinant BLM helicase DNA unwinding, red fluorescence. Potency, µM (titrated, usually from 57.1 µM), for inactives: top-dose activity change, negative = inhibition, most hits filed as inhibitors. hit rate 60% among 610. AID 720503, 2013; also: nearly all actives have a fitted effect of over 60% in size
* = called active by the depositor; ? = inconclusive; / = not tested or not shown; [ ] = another dose, or the depositor's remark. Calls follow the shape of the dose curve; as a rule, active = well fitted curve in the direction sought with a large enough effect; inconclusive = small, poorly fitted or top-dose-only effect, or another doubt; inactive = no such curve, though single readings can be large; an effect the other way counts as inactive or inconclusive. Potency is read from the fitted curve at half-maximal effect.

SMILES	FEN1 inh-1	Pol eta inh	POLB inh	POLK inh	Pol iota inh	WRN helicase inh-1	FEN1 inh-2	others
N#C/C(=C/c1ccccc1)c1nn(CCO)c(N)c1C#N	5%	-1%	7%	-1%	12%	-5%	/
O=C(OCc1ccc([N+](=O)[O-])cc1)C1CC(=O)N(CCc2ccccc2)C1 (centres undefined)	-2%	-7%	/	-14%	9%	-18%	/
CC(C)CCNC(=O)Nc1ccc2c(c1)N(C)C(=O)c1ccccc1S2	12%	-13%	3%	4%	2%	/	/
COc1ccc(S(=O)(=O)N2CCN(C(=O)c3ccc([N+](=O)[O-])o3)CC2)cc1	0%	?	?	-18%	?	-5%[11.6 µM]	76*
Cc1ccc(NC(=O)C(Cc2ccccc2)n2cccc2)c(C)c1 (centres undefined)	2%	-22%	-1%	-15%	23%	/	/
Nc1c(Cl)cc(-c2[nH]c3cc(C(=O)NCCO)ccc3c(=O)c2O)cc1Cl	18µM*	?	-5%	-6%	?	-35%	30*
Nc1ccc(Cn2ccc3c4c(N)nc(N)nc4ccc32)cc1	25µM*	?	/	-33%	56%	16µM*	43*	WRN helicase inh-2=22µM*;TO DNA binding=76%;BLM counter=14µM*
COc1cc2nc(NCCCN3CCN(C)CC3)n3nc(-c4ccccc4)nc3c2cc1OC	20µM*	?	25µM*	?	?	12µM*	12*	WRN helicase inh-2=12µM*;TO DNA binding=-29%;BLM counter=-5%
CCN(CC)c1ccc(/C=C/c2cccc[n+]2C)c(OC)c1	?	-27%	50µM*	-33%	43%	79µM*	27*
O=C(CNC(=O)c1ccccc1F)OCc1cc(=O)n2nc(C3CC3)sc2n1	12%	-2%	2%	0%	37%	/	/
CC(C)C(NC(=O)OCc1ccccc1)C(=O)OCC(=O)NC1CC1 (centres undefined)	0%	-20%	-9%	1%	25%	4%	/
COc1ccc(NC(=O)COC(=O)c2ccc([N+](=O)[O-])o2)cc1Cl	?	-4%	5%	-12%	-2%	-2%[57.1 µM]	21*
CCC(Sc1ncnc2sc3c(c12)CCCC3)C(=O)OCC(C)C (centres undefined)	8%	-12%	-5%	-3%	2%	/	/
COc1ccc(NC(=O)/C(Cl)=C(/Cl)S(=O)(=O)Cc2ccccc2)cn1	-16%	?	4%	-8%	?	12µM*	/	WRN helicase inh-2=?;TO DNA binding=-11%;BLM counter=-30%
COc1ccc([N+](=O)[O-])c(S(=O)(=O)c2ccccc2)n1	2%	-6%	21%	1%	14µM*	32µM*	/	WRN helicase inh-2=?;TO DNA binding=-8%;BLM counter=-19%
Cc1cccc(-c2nc(CN3CCCC(C(=O)N4CCN(c5cc(Cl)ccc5C)CC4)C3)c(C)o2)c1 (centres undefined)	-13%	-3%	22%	0%	-2%	/	/
CC(C)c1ccc(OCC(=O)Nc2cc(-c3ccccc3)no2)cc1	1%	-17%	21%	7%	22%	/	/
O=C(OCC(=O)N1CCc2ccccc21)c1ccc([N+](=O)[O-])o1	?	?	/	-11%	?	14%	8.5*
COc1ccc(SCc2cc(=O)c3cc(Cl)ccc3[nH]2)cc1	9%	-6%	?	5%[60.1 µM]	3%	/	/
CCN1CCCC1CNC(=O)c1ccc2c(c1)NC(=O)/C(=C\c1ccc(OC)c(OC)c1)S2 (centres undefined)	?	?	?	-13%	-11%	?	38*
O=C(Cc1ccccc1Cl)NO	-1%	/	/	7%	-9%	/	/
O=C1NC(=Nc2ccc(O)cc2)S/C1=C\C=C\c1ccco1	-15%	32µM*	20µM*	-44%	?	?	/	WRN helicase inh-2=19µM*;TO DNA binding=?;BLM counter=22µM*
O=C(C[n+]1cc(Br)cc2ccccc21)c1ccccc1	-14%	2%	-3%	4%	-22%	-3%	/
O=C(COC(=O)c1ccc([N+](=O)[O-])s1)Nc1ncc(C(F)(F)F)cc1Cl	?	35µM*	?	-40%	?	-8%[57.1 µM]	8.5*
CN1CCN(C(CNC(=O)C(=O)Nc2cccc(Cl)c2)c2ccc3c(c2)OCO3)CC1 (centres undefined)	4%	-23%	28%	-1%[60.1 µM]	15%	/	/
SMILES	FEN1 inh-1	Pol eta inh	POLB inh	POLK inh	Pol iota inh	WRN helicase inh-1	FEN1 inh-2	others
CN1CCN(C2=C(Cl)C(=O)c3ccccc3C2=O)CC1	?	3.5µM*	/	1%	6.3µM*	?	/	WRN helicase inh-2=?;TO DNA binding=-14%;BLM counter=3.4µM*
COc1ccccc1NC(=O)C1CCCN(c2nnc(C)c3c(C)n(-c4ccccc4)nc23)C1 (centres undefined)	-8%	-4%	0%	-17%	-8%	/	/
Cc1ccc(-c2nc3c4cnn(-c5cc(Cl)ccc5Cl)c4ncn3n2)cc1	16%	/	3%	0%	11%	/	/
CC(C)(C)N(Cc1ccccc1)C(=O)COC(=O)c1ccc([N+](=O)[O-])o1	?	?	/	-2%	1%	6%	21*
CC(NC(=O)COC(=O)c1ccc([N+](=O)[O-])o1)c1ccccc1 (centres undefined)	?	89µM*	/	-25%	?	13%	15*
Cc1cccc(-c2ccc(C=Nc3c(C)n(C)n(-c4ccccc4)c3=O)o2)c1	8%	-25%	-8%	-7%	-8%	-4%	/
